Measured values taken from PubChem BioAssay (NCATS).
Inconclusive results are not listed. Entries that show only a call come without a potency. The source made the active and inactive calls. Calls come from the whole dose curve; as a rule, active = well fitted inhibition curve with a large enough effect; inconclusive = small, poorly fitted or top-dose-only effect; inactive = no such curve, though single readings can be large or run the other way.

Assay: HTS Assay for Allosteric Antagonists of the Human D2 Dopamine Receptor: Hit Validation in HTRF (AID 624455);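 note: stable D1 dopamine receptor cell line scored for blocking the D1 response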
Details: Cells stably expressing D1 dopamine receptor, inhibition mode; series mostly up to 46.1 µM
Summary of the method: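 Inhibition of the D1-mediated response is measured by HTRF in cells that stably express the D1 dopamine receptor. Compounds reaching this step are hits from calcium-flux antagonism testing at EC80 dopamine in inducible Hek293 Trex D2 cells.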

Structure (SMILES) | Potency
CCCCCCCCc1ccc(-c2ccc(C(=O)O)cc2)cc1 | inactive
C[N+]1(C)C2CC(OC(=O)[C@H](CO)c3ccccc3)CC1C1OC12 (some centres undefined) | inactive
CC(C)ON([C@@H](C(=O)NO)C(C)C)S(=O)(=O)c1ccc(-c2ccccc2)cc1 | inactive
CN(C)C(N)=NCCC[C@H](N)C(=O)O | inactive
CN(C)c1nc(N)c(C(=O)N=C(N)N)nc1Cl | inactive
COc1cc2c(CCNC(C)=O)c[nH]c2cc1Cl | inactive
O=C(CCCCCN1CCN(c2ccccc2-c2ccccc2)CC1)NC1CCCc2ccccc21 (centres undefined) | inactive
C[N+](C)(C)CCOP(=O)(O)OP(=O)([O-])OC[C@H]1O[C@@H](n2ccc(N)nc2=O)[C@H](O)[C@@H]1O | inactive
O=c1[nH]c2cc(C(F)(F)F)ccc2n1-c1cc(C(F)(F)F)ccc1O | inactive
CO/S(=N\S(=O)(=O)c1ccc(Cl)cc1)c1ccc([N+](=O)[O-])cc1 (centres undefined) | inactive
NC(N)=NC(=O)c1nc(Cl)c(N2CCCCCC2)nc1N | inactive
O=C(O)[C@@H]1C[C@@H](C(=O)O)N1 | inactive
CCCCCCCCCCCCCCCCCC(=O)OC(CC(=O)O)C[N+](C)(C)C (centres undefined) | inactive
N#C/C(=C\c1ccc(O)c(O)c1)C(=O)c1ccc(O)c(O)c1 | inactive
CC1(C)CCC=[N+]1[O-] | inactive
C#CCN1C(C)=C(C(=O)OC)C(c2cccc([N+](=O)[O-])c2)C(C(=O)OCC)=C1C (centres undefined) | inactive
O=[N+]([O-])c1ccc(CSc2ncnc3c2ncn3[C@@H]2O[C@H](CO)[C@@H](O)[C@H]2O)cc1 | inactive
CSc1ccccc1N1CCN(CCCCCC(=O)NC2CCCc3ccccc32)CC1 (centres undefined) | inactive
CC(=O)N[C@H](C(=O)O)C(C)(C)SN=O | inactive
